In PubChem BioAssay AID1240 (Sanford-Burnham Center for Chemical Genomics, 2008):
“And” between values parts separate entries of the source, which are not always exact repeats. Equal entries are not always repeated. Among all 50,000 compounds or so, about 800 (1.6%) showed an effect of 50% or more. This excerpt belongs to a sample that is enriched for strong results.

Biological target: Bcl-2-like protein 10 (Homo sapiens) (UniProt Q9HD36)
Test: TR3 peptide-Bcl-B binding displacers, biochemical primary FP assay, phenotype converters (AID 1240);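 further: 0% = Bcl-B with tracer peptide and DMSO and 100% = tracer peptide lacking Bcl-B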
Conditions: GST-Bcl-B / FITC-TR3 peptide fluorescence polarization; stronger effect = higher value; compound at 3.75 mg/L

Sequence of Bcl-2-like protein 10 (Homo sapiens) (Q9HD36 whole entry, looked up): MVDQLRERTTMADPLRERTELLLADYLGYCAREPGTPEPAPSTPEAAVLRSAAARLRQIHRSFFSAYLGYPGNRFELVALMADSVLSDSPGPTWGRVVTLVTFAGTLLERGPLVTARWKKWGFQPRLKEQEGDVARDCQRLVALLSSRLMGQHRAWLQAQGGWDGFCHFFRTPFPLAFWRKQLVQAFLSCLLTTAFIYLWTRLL

Row | SMILES | displacement
1 | Cc1ccc(C(=O)Nc2ccc(C(=O)O)cc2)cc1S(=O)(=O)NC1CCCCC1 | -11.1%
2 | CCN1CCc2c(sc(NC(=O)Nc3ccc(Cl)cc3)c2C(N)=O)C1 | 21.3%
3 | COc1cc(/C=C2\NC(=S)NC2=O)ccc1Oc1ccc([N+](=O)[O-])cn1 | 8.2%
4 | COc1ccc(N(Cc2ccc(C(=O)NC3CCCC3)cc2)S(=O)(=O)c2ccccc2)cc1 | -14.5%
5 | CCOc1ccc(/C=C2\C(=O)C(C(=O)OC)=C(C)N2c2ccc(F)cc2)cc1 | -6.6%
6 | CN(C)/C=C/C=C/C(=O)c1ccc(/C=C/C=C/N(C)C)o1 | 36.1%
7 | COc1ccc(-n2c(SCC(=O)Nc3ccc(C)cc3)nc(O)c(Cc3ccccc3)c2=O)cc1 | 22.8%
8 | Cc1ccc(Cl)c(OCC(O)Cn2c(C)nc3ccccc32)c1 (configuration not stated) | -11.5%
9 | NC(=O)COc1ccc(/C=N/NS(=O)(=O)c2ccccc2)cc1 | 0.2%
10 | O=C1NC(=S)N(c2ccc(Br)cc2)C(=O)/C1=C\c1ccc(-c2ccc([N+](=O)[O-])cc2)o1 | 16.2%
11 | O=[N+]([O-])c1ccccc1-c1ccc(/C=N/n2cnnc2)o1 | 8.8%
12 | COc1c(Cl)cc(Cl)cc1/C=C1\SC(NC(C)=O)=NC1=O | 74.7%
13 | Cc1cccc(N2C(=O)NC(=O)/C(=C/c3ccc(-c4ccc(C(=O)O)cc4)o3)C2=O)c1 | -58.8%
14 | CCN1C(=O)/C(=C\c2ccc(OCc3cccc4ccccc34)cc2)SC1=S | 106%
15 | O=C(COc1ccc(Cl)cc1)N/N=C/c1ccc(I)o1 | -6%
16 | N/C(=N/N=C/c1ccc2c(c1)OCO2)c1ccccn1 | -7.7%
17 | NC1=NC(=O)/C(=C\C=C\c2ccccc2)S1 | 154%
18 | CCn1nnnc1-c1ccc(OC)c(S(=O)(=O)Nc2ccc(Br)cc2)c1 | 58.3%
19 | COc1ccc(/C=C2\C=C(c3ccc(C)cc3)OC2=O)cc1C | 10.4%
20 | Clc1ccc(OCCCN2CCCCC2)cc1 | -10%
21 | Cc1cc(C)cc(N2C(=O)NC(=O)/C(=C\c3ccc([N+](=O)[O-])o3)C2=O)c1 | -3.8%
22 | Cc1nn(-c2ccccc2)c2sc(C(=O)N/N=C/c3cc4c(cc3[N+](=O)[O-])OCO4)cc12 | -1.4%
23 | Cc1cc([N+](=O)[O-])nn1C(=O)c1nn(C)cc1Br | 0.4%

Row | SMILES | displacement
24 | Cc1ccc(-n2ccc(N)c(C#N)c2=O)cc1 | 3.3%
25 | CCOC(=O)C1=C(C)N=c2s/c(=C\c3cccc([N+](=O)[O-])c3)c(=O)n2C1c1cccc(OC)c1 (configuration not stated) | 4.1%
26 | COc1ccc(-c2cc(=O)oc3cc(OC(C)=O)ccc23)cc1 | -5.1%
27 | Cc1ccsc1/C=C(\C#N)c1nc(-c2cccc(Br)c2)cs1 | 95.2%
28 | O=C(NCCCc1ccccc1)C(F)(F)F | 85.1%
29 | COc1ccc(/C=N/Nc2ncc(Br)cn2)cc1 | -11.3%
30 | CC(=O)Nc1cccc(NS(=O)(=O)c2ccccc2)c1 | 9.1%
31 | Cc1c(C(=O)NCCc2ccccc2)cccc1[N+](=O)[O-] | -8%
32 | Cc1cc(C)c(NC(=O)c2ccccc2[N+](=O)[O-])c(C)c1 | 13.5%
33 | O=C1NC(=O)/C(=C\c2cc3c(cc2[N+](=O)[O-])OCO3)S1 | 6.8%
34 | O=C(COc1ccccc1[N+](=O)[O-])Nc1cc(-c2nc3ccccc3o2)ccc1Cl | 91.6%
35 | Cc1ccc(/C=N\N2CCN(c3ccccc3)CC2)cc1 | -3.9%
36 | Cc1cc(=O)[nH]c(SCc2cccc(Oc3ccccc3)c2)n1 | -8% and 5.2%
37 | CCSC1C(C)=C(C)C(=O)N1C(C)(C)c1cc(Cl)cc(Cl)c1 (configuration not stated) | 21.2%
38 | COc1ccc(N2C(=O)NC(=O)/C(=C/c3ccc(-c4ccc([N+](=O)[O-])cc4)o3)C2=O)cc1 | 46.2%
39 | CCOC(=O)c1c(NC(=O)c2ccc(Cl)cc2)sc2ccccc12 | 39.1%
40 | O=C(N=Nc1c(O)[nH]c2ccc([N+](=O)[O-])cc12)c1cccc(Br)c1 | 3.3%
41 | COc1ccc(Br)cc1/C=C/C(=O)N1CCN(c2ccc([N+](=O)[O-])cc2)CC1 | 12.3%
42 | N#C/C(=C\c1ccc(-c2cccc([N+](=O)[O-])c2)o1)C(=O)N1CCOCC1 | -3.5%
43 | CCSc1sc(CC)cc1C(=O)O | 15.4%
44 | CCOC(=O)c1c(NC(=O)CC2SC(N)=NC2=O)sc2c1CCCC2 (configuration not stated) | 6.3%
45 | O=C(O)CN1C(=O)/C(=C\c2ccc(-c3ccccc3Cl)o2)SC1=S | -121%
46 | CCN(CC)CCC(=O)c1ccc2c(c1)OCO2 | -5.3%

Row | SMILES | displacement
47 | O=C1NC(=O)N(c2ccc(Cl)cc2)C(=O)/C1=C/c1ccc(-c2ccc(Cl)c(C(=O)O)c2)o1 | 72.5%
48 | CC1=C/C(=N/OS(=O)(=O)c2ccccc2)C=CC1=O | 28.6%
49 | COc1ccc(OC)c(NC(=O)CN(c2cc(Cl)cc(Cl)c2)S(C)(=O)=O)c1 | -2.6%
50 | COc1cc(NC(=O)c2ccc(-c3ccc(Br)cc3)o2)ccc1NC(=O)c1ccco1 | 158%
51 | CCCOc1ccccc1/C=C1\N=C(c2ccccc2)OC1=O | 64%
52 | COc1cccc(C(=O)Nc2ccc(I)cc2Cl)c1 | 8.2%
53 | COc1ccc(/C=C/C=C2\NC(=S)NC2=O)cc1 | 128%
54 | O=C(c1nn2c(C(F)(F)F)cc(-c3ccccc3)nc2c1Cl)N1CCCC1 | 22.7%
55 | CCOC(=O)C1=C(C)N=c2s/c(=C/c3ccc(F)cc3)c(=O)n2C1c1cccc([N+](=O)[O-])c1 (configuration not stated) | 7.1%
56 | COc1cc(/C=C2\N=C(c3cccc(Br)c3)OC2=O)cc(OC)c1OC | 72.6%
57 | CCc1cc2c(C)cc(=O)oc2cc1OC(C)=O | 10.1%
58 | COc1ccc(N2C(=O)NC(=O)/C(=C/c3ccc(-c4ccc(F)cc4)o3)C2=O)cc1 | 100%
59 | O=C(CN(c1ccc(Br)cc1)S(=O)(=O)c1ccccc1)NC1CC2CCC1C2 (configuration not stated) | -0.2%
60 | Cc1ccccc1NC(=O)c1c(NC(=O)c2ccccc2C)sc2c1CCCCC2 | 13%
61 | Cc1ccc(-c2noc(COc3ccc4ccccc4c3)n2)cc1 | 11%
62 | O=c1[nH]c(=O)n(-c2cccc(Br)c2)c(O)c1/C=C1\C=Nc2ccccc21 | 33.4%
63 | COc1cc(/C=C2\C(=O)NC(=O)N(c3cccc(Br)c3)C2=O)cc(Cl)c1O | 4.4%
64 | COc1ccc(/C=C2\C(=O)NC(=S)N(c3cccc(Br)c3)C2=O)c(OC)c1 | -0.7%
65 | CCC(=O)Nc1nc(C23CC4CC(CC(C4)C2)C3)c(C)s1 | -2.7%
66 | CCN1C(=O)c2cccc3c(NC(=O)c4ccc(S(=O)(=O)N(C)C)cc4)ccc1c23 | 84.1%
67 | CN1C(=O)NC(=O)/C(=C/c2ccc(-c3ccc(F)cc3)o2)C1=O | 123%
